# Myeloid diff 2 – myeloid differentiation induction. ER-HoxA9 myeloid progenitors, lysozyme-GFP differentiation, flow cytometry. calls only at 10 µM. 360,000 tested, 1% active;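 active = normalized GFP-positive differentiation at or above the plate's own cutoff, the solvent-only control mean plus 3 SD; inconclusive = no clear call, values can overlap the other calls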;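 also: cells exposed to compound for four days before flow analysis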
# M1 antag – blocks human M1 muscarinic receptor | CHO-K1 hM1, Fluo-8 calcium fluorescence, ACh EC80 antagonist | inhibition, % at 3 µM | 360,000 tested, 1.3% active | AID 588852;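 active = percent inhibition above its own plate's cutoff, namely the mean of that plate's compound wells plus 3 SD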;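 also: peak over basal fluorescence ratio during 140 s after agonist addition; 0% = ACh EC80 plus DMSO and 100% = DMSO alone without agonist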
# Target sequence (P11229 whole entry, looked up): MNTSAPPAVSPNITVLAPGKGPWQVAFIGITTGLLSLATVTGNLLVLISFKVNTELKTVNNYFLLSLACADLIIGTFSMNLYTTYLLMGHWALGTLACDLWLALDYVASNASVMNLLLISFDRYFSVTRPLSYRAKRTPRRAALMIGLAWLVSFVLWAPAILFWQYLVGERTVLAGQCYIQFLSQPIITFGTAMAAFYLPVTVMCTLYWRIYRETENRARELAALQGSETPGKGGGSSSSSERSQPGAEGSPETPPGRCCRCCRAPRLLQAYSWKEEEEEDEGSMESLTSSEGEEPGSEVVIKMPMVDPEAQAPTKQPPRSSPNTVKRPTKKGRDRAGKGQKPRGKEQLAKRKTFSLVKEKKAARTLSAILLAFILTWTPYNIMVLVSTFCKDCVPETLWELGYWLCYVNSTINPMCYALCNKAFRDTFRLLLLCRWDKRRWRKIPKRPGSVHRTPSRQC
# SKN-1 inh – C. elegans SKN-1 inhibition; C. elegans VP596 Pgst-4::GFP/RFP ratio, acrylamide-induced, 24 h; inhibition, % at 21.8 µM; 360,000 tested, 0.49% active;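 active = interference check ratio from 0.5 to 1.5 plus GFP to RFP signal ratio inhibition reaching or exceeding a fixed threshold, cut at about 30% in these data, passing the limit was not always enough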
# M1 PAM – human CHRM1 positive allosteric modulation | 360,000 tested, 0.088% active | AID 588819 | activation, % at 3 µM | P11229 | CHO-K1 hM1, Fluo-8 calcium fluorescence, ACh EC20; 0% = ACh EC20, 100% = maximal ACh; in the data active = activation above about 19%, passing the limit was not always enough
# M1 ag – agonists of human M1 muscarinic receptor; P11229; CHO-K1 hM1, Fluo-8 calcium fluorescence, agonist mode; 0% DMSO, 100% acetylcholine EC100; activation, % at 3 µM; 360,000 tested, 0.33% active; AID 588814;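 active = activation above the run's mean compound activation plus 3 SD, cut at about 16% in these data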;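 also: peak over basal fluorescence ratio within a 140 s kinetic read after compound addition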
# ATG4B inhibitor – blocks human ATG4B protease cleavage of LC3 substrate. Q9Y4P1. 340,000 tested, 0.51% active. ATG4B cleavage of LC3-PLA2, NBD-HPC fluorescence, 1 h. inhibition, % at 8.33 µM; in the data active = inhibition above about 40%
# An asterisk follows results filed as active; i = inactive; ? = inconclusive; . = no result shown; + = active, no number. This is a sample that favours compounds with a hit; in the whole collection about 3.5% have one here.
SMILES,Myeloid diff 2,M1 antag,SKN-1 inh,M1 PAM,M1 ag,ATG4B inhibitor
COc1ccc(-c2csc(NC(=O)CSCc3c(C)noc3C)n2)cc1OC,i,-12.6,-14.2,-4.7,1.0,0.9
N#C/C(=C(/O)CCl)c1nc2c(s1)CCc1ccccc1-2,+,-0.5,0.4,9.9,-1.2,-14.1
O=C(Nc1ccccc1)c1cnc[nH]1,i,4.0,31.1*,2.2,-0.7,-3.7
Cc1cccc(C(=O)Oc2ccc(/C=N/NC(=O)c3ccccc3O)cc2)c1,i,23.0,-4.0,-17.9,-2.1,25.3
CCOc1ccc(NC(=O)c2ccc(CN3CCc4ccccc4C3)cc2)cc1,i,39.0*,-16.1,-20.9,-8.7,2.0
Cc1cc(C(=O)CSc2nnc(C3COc4ccccc4O3)n2C)c(C)n1-c1ccc(F)cc1 (centres undefined),i,-7.7,47.7*,2.2,-2.6,-13.5
O=CN1CCc2scc[n+]2-c2ccccc21,i,-15.9,36.4*,12.0,-5.2,-2.5
CN(CC(=O)Nc1cccc(F)c1)C(=O)Cc1n[nH]c(=O)c2ccccc12,i,41.2*,4.1,-15.5,-2.6,-6.1
Oc1ccc(/C=N/n2c3ccccc3c3ccccc32)cc1,.,8.0,12.7,0.5,-4.1,7.8
Brc1ccc(-c2nnc(-c3cccnc3)o2)cc1,i,-6.8,48.1*,4.1,-2.1,-4.8
CCN1CCN(CCCNC(=O)C2CCN(c3nnc(-n4cccc4)s3)CC2)CC1,+,-15.4,1.0,7.1,-4.9,4.2
Cc1nnsc1C(=O)N1CCCC1(C)C(=O)O (centres undefined),i,-10.9,10.1,5.8,-1.9,.
O=C(CCNS(=O)(=O)c1cccc2nsnc12)N1CCN(c2ccccn2)CC1,i,89.4*,0.3,-21.7,-4.9,.
Cc1cc(Br)cn2c(Cc3ccsc3)c(-c3ccc(F)cc3)nc12,i,-31.4,23.3,2.5,-6.0,.
CC(C)c1ccc(/C=C/C(=O)Nc2ccc(CN3CCOCC3)cc2)cc1,i,-8.7,7.3,3.5,-2.5,-8.3
Clc1nc(CN2CCCCC2)nc2sc3c(c12)CCCC3,i,1.9,-0.2,0.2,-6.6,-6.4
CCC(=O)N1CCC1(C)C(=O)Nc1ccc2nc(C)ccc2c1 (centres undefined),i,-18.0,-7.8,8.8,-0.8,.
C=CC(=O)Nc1ccc(CN2C(=O)N(c3c(Cl)c(OC)cc(OC)c3Cl)Cc3cnc(NCCCCN(CC)CC)nc32)cc1,i,38.8*,-8.9,-29.5,-11.0,-2.0
O=C1CN(CC(=O)Nc2cccc(Cl)c2Cl)c2ccccc2N1,+,-22.1,4.6,15.1,-1.8,-2.0
O=C(Nc1ccc(Cl)cc1)c1ccc(-c2ccccn2)s1,i,-8.4,-0.1,2.9,-2.3,-3.0
O=C(c1cc(-c2ccccc2Cl)nc2ccccc12)N1CCN(c2ccccc2O)CC1,i,12.4,-23.4,-2.4,-1.1,11.2
COc1ccc(-c2cc(C(=O)Nc3c(C)nn(Cc4ccccc4)c3C)no2)cc1,i,6.7,36.2*,-8.0,-0.1,-6.8
CC(C)c1ccccc1OCC(=O)Nc1ccccc1C(=O)N1CCOCC1,i,13.2,8.5,-3.6,-2.8,-8.4
Cc1ccc(OCc2ccccc2C)c([N+](=O)[O-])n1,+,-4.7,4.9,5.7,-6.3,1.4
COc1cc(/C=C2/SC(=S)N(Cc3ccccc3)C2=O)cc(Cl)c1O,+,22.9,35.7*,-3.8,24.7*,25.9
CCOC(=O)c1c(C)sc2c1N(C(=O)CN(CC)CC)c1cc(Cl)ccc1S2,i,12.0,3.0,-13.8,-5.4,-2.0
CC(C)NC(=O)CN(C)S(=O)(=O)c1ccc(F)cc1,i,-10.2,35.5*,6.9,0.2,-7.4
